Screens deposited in PubChem by several laboratories.
CF NFkB inh: inhibitors of PAF-induced NF-kB signaling, primary screen, cell-based, GFP fluorescence, uHTS. hit rate 0.86% among 360,000. inhibition, % at 5 µM. KKLEB NF-kB-GFP reporter, GFP fluorescence overnight;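 active = at least 50% inhibition at 5 µM, scaled per plate between neutral and stimulator controls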;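 also: PAF is a Pseudomonas aeruginosa culture filtrate used as stimulus; plate controls were PAF-stimulated DMSO wells for no effect and unstimulated DMSO wells for full effect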
Shn3 inh set2: reduction of Shn3 3'UTR firefly luciferase signal, primary screen, Schnurri-3 inhibitor project, cell-based, Clone20 osteoblasts, set 2 | inhibition, % at 12.5 µM | Clone20 osteoblast Shn3 3'UTR firefly luciferase, 24 h | hit rate 0.52% among 360,000 | AID 588674, 2011;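 active = mean inhibition of at least 75% with every replicate also reaching 75%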;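 also: 0% = median of neutral control wells and 100% = pilot-screen positive control compound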
KKLEB tox: cytotoxicity in KKLEB CF airway cells, primary screen, cytotoxicity control for CF NF-kB inhibitor project, cell-based, uHTS, fluorescence assay plates; KKLEB CF airway cells viability, ATPlite luminescence, overnight; active compounds read low; cells stimulated with P. aeruginosa culture filtrate; activity change (cytotoxicity), % at 5 µM; hit rate 0.36% among 360,000; AID 602141, 2011;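 active = corrected activity change at or below -50% at 5 µM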
HIF-2a block: HIF-2a reporter inhibitors, primary screen, luminescence, 786-0 RCC cells. hit rate 0.72% among 360,000. 786-0 RCC cells HIF-2a reporter, luciferase luminescence, overnight. inhibition, % at 18.8 µM. AID 624352, 2012;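 active = inhibition of the luminescence signal of 40% or more relative to plate controls, in a single-dose primary screen at 18.75 µM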
TRPM1 prom inh: inhibitors of MITF-dependent TRPM1 promoter reporter, primary screen, cell-based, SK-MEL-5, single point, luciferase; SK-MEL-5 TRPM1 promoter luciferase, 24 h; inhibition, % at 12.5 µM; hit rate 0.83% among 330,000;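 active = mean inhibition across replicates of 60% or more, whatever share of single replicates reaches that level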
Peg3 promoter: Peg3 promoter-driven luciferase inhibitors, primary screen, cell-based, HeLa, luciferase luminescence; HeLa PEG-Prom luciferase reporter, overnight; inhibition, % at 20 µM; hit rate 1.7% among 360,000;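 active = inhibition of at least 50% at 20 µM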
Mdm2-MdmX confirm: retested Mdm2-MdmX interaction blockers, confirmation, cell-based, luminescence, single concentration, set 2; inhibition, % at 8 µM; shares compounds with HIF-2a block; SaOS-2 split-luciferase Mdm2/MdmX complementation; hit rate 99% among 740; AID 504601, 2011;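 active = mean inhibition of the luminescence signal across two replicates at or above 26 percent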
Target sequence (O15151 whole entry, looked up): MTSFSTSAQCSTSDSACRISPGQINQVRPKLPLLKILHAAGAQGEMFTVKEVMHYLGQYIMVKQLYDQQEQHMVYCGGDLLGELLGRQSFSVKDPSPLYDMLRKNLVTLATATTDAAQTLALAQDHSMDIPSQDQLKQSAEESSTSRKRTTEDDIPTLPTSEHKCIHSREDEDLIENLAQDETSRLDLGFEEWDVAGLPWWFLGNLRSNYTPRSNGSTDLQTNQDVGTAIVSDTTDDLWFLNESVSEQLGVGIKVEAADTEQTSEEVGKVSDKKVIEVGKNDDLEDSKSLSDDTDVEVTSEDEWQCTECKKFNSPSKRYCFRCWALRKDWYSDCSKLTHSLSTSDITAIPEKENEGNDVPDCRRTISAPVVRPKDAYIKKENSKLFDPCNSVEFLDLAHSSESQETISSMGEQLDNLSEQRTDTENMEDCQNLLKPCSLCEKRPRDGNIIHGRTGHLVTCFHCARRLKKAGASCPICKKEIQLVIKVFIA
Target sequence (Q00987 whole entry, looked up): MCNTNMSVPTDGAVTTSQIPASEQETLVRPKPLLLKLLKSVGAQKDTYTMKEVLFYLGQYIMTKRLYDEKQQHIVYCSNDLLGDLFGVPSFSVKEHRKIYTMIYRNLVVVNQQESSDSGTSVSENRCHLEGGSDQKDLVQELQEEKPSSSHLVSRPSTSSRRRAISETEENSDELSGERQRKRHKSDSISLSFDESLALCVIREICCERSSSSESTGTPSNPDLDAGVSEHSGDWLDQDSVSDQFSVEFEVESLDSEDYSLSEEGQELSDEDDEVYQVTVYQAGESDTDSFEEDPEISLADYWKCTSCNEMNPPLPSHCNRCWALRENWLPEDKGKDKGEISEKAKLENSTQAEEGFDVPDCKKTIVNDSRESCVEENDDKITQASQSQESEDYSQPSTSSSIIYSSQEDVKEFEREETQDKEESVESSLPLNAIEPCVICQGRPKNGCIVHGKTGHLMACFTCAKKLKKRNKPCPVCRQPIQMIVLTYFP
HIF-2a inh conf: HIF-2a reporter inhibitor retest, confirmation, luminescence, 786-0 RCC cells; hit rate 56% among 1,800; HIF-2a luciferase reporter luminescence, overnight; inhibition, % at 18.8 µM; shares compounds with HIF-2a block;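 active = mean inhibition across four replicates of at least 40 percent at the single tested concentration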
HIF-1a counter: HIF-1a luciferase reporter signal reduction – MiaPaCa-2 cells, single concentration, counter-screen for HIF-2a inhibitor project, confirmation. inhibition, % at 18.8 µM. AID 651589, 2012. hit rate 72% among 1,800. shares compounds with HIF-2a block. MiaPaCa-2 HIF-1a luciferase reporter, desferoxamine, overnight;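 active = mean inhibition of the reporter signal across four replicates at the single tested dose of 50% or more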
* marks the source's active call; other numbers are inactive results. Rows were chosen to be rich in hits. Some 2.7% of all compounds tested hit in one or more screens of this group.

Results for O=C(Nc1ccc(OC(F)(F)F)cc1)N1CCN(c2ccnc3cc(Cl)ccc23)CC1 ?
CF NFkB inh: 3.3; Shn3 inh set2: 75.4; KKLEB tox: -7.3; HIF-2a block: 43.4*; TRPM1 prom inh: 15.0; Peg3 promoter: 26.0; HIF-2a inh conf: 11.2; HIF-1a counter: 45.3

Results for CC1=C(C(=O)N(C(C)C)C(C)C)CC(CC(=O)NCCN2CCOCC2)C(=O)N1Cc1ccc(C(C)(C)C)cc1 (stereo unspecified) ?
CF NFkB inh: -3.6; Shn3 inh set2: -8.6; KKLEB tox: -10.5; HIF-2a block: -9.3; Peg3 promoter: -16.0

How did Cc1ccc(Sc2c([N+](=O)[O-])c(=O)n(C)c3ccccc23)cc1 do in these assays?
CF NFkB inh: 2.1; Shn3 inh set2: 72.4; KKLEB tox: -2.2; HIF-2a block: 51.5*; TRPM1 prom inh: 20.7; Peg3 promoter: 44.6; HIF-2a inh conf: 5.9; HIF-1a counter: 86.7*

What do the screens show for `CC(C)NC(=O)C1(C)CN(S(C)(=O)=O)CC(=O)N1CC(F)(F)F` (stereo unspecified)?
HIF-2a block: -4.7

What do the screens show for `O=C(NCCN1CCC(n2c(=O)[nH]c3ccccc32)CC1)c1ccc(Cl)c(Cl)c1`?
HIF-2a block: -21.1

What do the screens show for `COc1ccccc1/C=N/Nc1cc(C)nc2ccc(C)cc12`?
CF NFkB inh: -15.1; Shn3 inh set2: -94.8; KKLEB tox: 6.9; HIF-2a block: -77.5; TRPM1 prom inh: 11.7; Peg3 promoter: -45.5

What do the screens show for `CC(NC(=O)CCc1nnc(-c2ccc(-c3ccccc3)cc2)o1)c1nccs1` (stereo unspecified)?
CF NFkB inh: 9.9; Shn3 inh set2: 49.8; KKLEB tox: -4.5; HIF-2a block: 40.1*; TRPM1 prom inh: 34.5; Peg3 promoter: -72.7; HIF-2a inh conf: 51.2*; HIF-1a counter: 37.1

Results for CCCCCCCCC[n+]1cccc2c3ccccc3ccc21 ?
CF NFkB inh: 23.7; Shn3 inh set2: 89.2*; KKLEB tox: -30.5; HIF-2a block: -44.9; TRPM1 prom inh: 93.1*; Peg3 promoter: 113.5*; Mdm2-MdmX confirm: 101.0*

What do the screens show for `CCOC(=O)C1(C)CCCN(C(=O)c2ccc(OC)cc2)C1` (stereo unspecified)?
CF NFkB inh: 8.9; Shn3 inh set2: -12.9; KKLEB tox: 5.9; HIF-2a block: 9.4; Peg3 promoter: -11.7

How did Cc1ccc(C2=NN(C(=O)CCl)C(c3cccs3)C2)o1 (stereo unspecified) do in these assays?
CF NFkB inh: 46.0; Shn3 inh set2: 9.2; KKLEB tox: -21.2; HIF-2a block: 83.9*; TRPM1 prom inh: 73.2*; Peg3 promoter: 60.1*; Mdm2-MdmX confirm: 101.0*; HIF-2a inh conf: 2.0; HIF-1a counter: 50.6*

How did O=C(Nc1nc(-c2ccccc2)cs1)C1COc2ccccc2O1 (stereo unspecified) do in these assays?
CF NFkB inh: -9.9; Shn3 inh set2: -11.0; KKLEB tox: 8.4; HIF-2a block: -82.5; TRPM1 prom inh: -21.2; Peg3 promoter: -95.5

What do the screens show for `CCn1nc([N+](=O)[O-])c(C(C#N)c2nc3cc(C(F)(F)F)ccc3s2)c(Cl)c1=O` (stereo unspecified)?
CF NFkB inh: 61.4*; Shn3 inh set2: 8.5; KKLEB tox: -35.0; HIF-2a block: -16.3; TRPM1 prom inh: 24.0; Peg3 promoter: 14.1; Mdm2-MdmX confirm: 97.5*

Results for CC(=O)Nc1ccc(Oc2sc(C(=O)c3ccccc3)c(N)c2C#N)cc1 ?
CF NFkB inh: 40.9; Shn3 inh set2: 15.0; KKLEB tox: -33.5; HIF-2a block: 54.3*; TRPM1 prom inh: 25.6; Peg3 promoter: 29.1; HIF-2a inh conf: 43.0*; HIF-1a counter: 9.0

How did CCNC(=O)C1(C)CCN(C(=O)CCc2ccccc2)C1 (stereo unspecified) do in these assays?
CF NFkB inh: 22.0; Shn3 inh set2: -12.2; KKLEB tox: -7.1; HIF-2a block: 9.2; Peg3 promoter: -7.8

How did COc1ccc(-c2nnc(SCC(=O)c3ccc(C)o3)o2)cc1 do in these assays?
CF NFkB inh: -11.7; Shn3 inh set2: -18.6; KKLEB tox: 19.2; HIF-2a block: -32.2; TRPM1 prom inh: 17.8; Peg3 promoter: -17.3

What do the screens show for `C=C1[C@@H](O)[C@H](CC(C)C)N(Cc2ccccc2Br)S1(=O)=O`?
CF NFkB inh: 89.4*; Shn3 inh set2: 17.9; KKLEB tox: -96.4*; HIF-2a block: 72.2*; TRPM1 prom inh: 12.5; Peg3 promoter: 97.1*; HIF-2a inh conf: 42.1*; HIF-1a counter: 101.4*

What do the screens show for `CN(C)CCNC(=O)c1cccc(-c2cnc3c(NC=O)cc(-c4cc(F)c(F)c(F)c4)cn23)c1`?
CF NFkB inh: 20.6; Shn3 inh set2: 6.2; KKLEB tox: -16.9; HIF-2a block: 87.7*; Peg3 promoter: 26.2; HIF-2a inh conf: 8.1; HIF-1a counter: 106.7*

How did O=C(O)CC/C(=C\c1ccc(N2CCCC2)c([N+](=O)[O-])c1)c1nc2ccccc2s1 do in these assays?
CF NFkB inh: -1.6; Shn3 inh set2: -2.5; KKLEB tox: -1.1; HIF-2a block: 2.8; TRPM1 prom inh: 4.2; Peg3 promoter: 5.2

Results for CC(=O)c1ccc(NS(=O)(=O)c2ccc(C)cc2)cc1 ?
CF NFkB inh: -9.8; Shn3 inh set2: 1.4; KKLEB tox: -0.7; HIF-2a block: 3.2; TRPM1 prom inh: -9.9; Peg3 promoter: 10.9

What do the screens show for `Cc1cc(C)c(C(CC(=O)c2cccs2)C(C#N)C#N)c(C)c1` (stereo unspecified)?
CF NFkB inh: 61.3*; Shn3 inh set2: -49.5; KKLEB tox: -53.5*; HIF-2a block: 75.5*; TRPM1 prom inh: -39.4; Peg3 promoter: -12.4; HIF-2a inh conf: -39.1; HIF-1a counter: 101.8*
